ClpP mod – qHTS Assay for Activators of ClpP; ATP-dependent Clp protease proteolytic subunit (Bacillus subtilis (strain 168)), P80244; purified B. subtilis ClpP, FRET peptide cleavage, 20 min; Potency, µM (top dose mostly 57.5 µM); 340,000 compounds, 1.9% hits; AID 651965, 2013; active = well fitted falling curve with a large enough effect; inconclusive = small, poorly fitted or top-dose-only effect; inactive = no such curve, though single readings can be large or run the other way; note: the source files actives as falling curves though it sought activators and does not explain the sign; nearly all actives have a fitted effect of over 65% in size
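ClpP 10 microg/mL final, pH 8 Tris/KCl buffer with BSA, glycerol, Tween-20; compound pinned in; FRET-FV substrate; RT 20 min; Ex320/Em430; ΔFRET vs ADEP 5.8 microM, DMSO, no enzyme.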
TDP1 cell CPT – growth inhibition of DT40 Tdp1-/-;hTDP1 cells with camptothecin (screen for TDP1 inhibitors); chicken DT40 Tdp1-/-;hTDP1 cells + 20 nM CPT, ATP luminescence, 48 h; Potency, µM (doses to about 46.2 µM), actives largely listed as inhibitors; 420,000 compounds, 12% hits; AID 686979; note: nearly all actives have a fitted effect of over 55% in size
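Cell growth measured by CellTiter-Glo luminescence after a minimum 48 h, 37 C compound exposure with 20 nM CPT in Tdp1-knockout DT40 cells stably expressing hTDP1, seeded 400/well; qHTS titration format.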
DT40 TDP1 no CPT – qHTS for Inhibitors of human tyrosyl-DNA phosphodiesterase 1 (TDP1): qHTS in cells in absence of CPT; Potency, µM (doses to about 46.2 µM), actives largely listed as inhibitors; DT40 Tdp1-/- hTDP1 cells, no CPT, ATP luminescence, 48 h; 420,000 compounds, 15% hits; note: nearly all actives have a fitted effect of over 55% in size
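No-CPT arm: Tdp1-/-;hTDP1 DT40 cells (400/well) plus compounds, incubated ≥48 hr at 37 °C. Readout CellTiter-Glo luminescence.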
TDP1 block – inhibitors of human tyrosyl-DNA phosphodiesterase TDP1; Q9NUW8; recombinant TDP1, AlphaScreen DNA substrate cleavage; Potency, µM (series often up to 130 µM), most hits filed as inhibitors; 350,000 compounds, 0.28% hits; AID 485290; note: nearly all actives have a fitted effect of over 40% in size
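Steps: enzyme plus compound, 15 min RT; add biotin/phosphotyrosine-FITC oligonucleotide (15 nM final), react 5 min; add donor/acceptor beads (10 ug/ml final), 10 min; read AlphaScreen. Tdp1 at 1 nM final.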
Large screens that a line does not name were inactive. Compounds with a hit are over-represented: about 17% of the library has one in this group of screens. Unless noted, calls come from the whole dose curve; as a rule, active = well fitted curve in the direction sought with a large enough effect; inconclusive = small, poorly fitted or top-dose-only effect, or another doubt; inactive = no such curve, though single readings can be large; an effect the other way counts as inactive or inconclusive.

Cc1cc(C(=O)Cn2c(CO)nc3ccccc32)c(C)n1C	TDP1 cell CPT inconclusive, DT40 TDP1 no CPT 16.4µM (no result: ClpP mod)
CCN(CC)C(=O)C1=C(C)N(Cc2ccc(C(C)(C)C)cc2)C(=O)C(CC(=O)NC2CCCCC2)C1 (stereo unspecified)	TDP1 cell CPT 15µM, DT40 TDP1 no CPT 12µM (no result: TDP1 block)
CN(C)CC(C)(O)c1ccc2c(c1)CN(Cc1cn(C)c3ccccc13)CCO2 (stereo unspecified)	DT40 TDP1 no CPT 20.6µM (no result: ClpP mod, TDP1 block)
COCCN(C(=O)CSc1nc(-c2ccccc2)cn1N)c1c(N)n(Cc2ccccc2)c(=O)[nH]c1=O	none (no result: TDP1 block)
CCc1ccc2c(c1)C(c1ccc(N3CCOCC3)cc1)=NNC(c1ccncc1)=N2	none
CC(=O)Oc1cc(C(=O)OCC(=O)NC23CC4CC(CC(C4)C2)C3)cc(OC(C)=O)c1OC(C)=O	TDP1 cell CPT 5.8µM, DT40 TDP1 no CPT inconclusive (no result: TDP1 block)
FC(F)(F)c1cccc(N2CCN(c3nc4ccccc4n4cnnc34)CC2)c1	ClpP mod inconclusive, TDP1 cell CPT inconclusive, DT40 TDP1 no CPT 23.1µM
Cc1cc(O)c2c(c1)O[C@@]1(C)CC[C@H]3C(C)(C)CCCC34CO[C@@H]2[C@H]41 (stereo partly specified)	TDP1 cell CPT inconclusive, DT40 TDP1 no CPT 16.8µM (no result: ClpP mod, TDP1 block)
CC1CCN(S(=O)(=O)c2ccc3c(c2)c(=O)c(C(=O)NCc2ccco2)cn3C)CC1	TDP1 cell CPT 21µM, DT40 TDP1 no CPT 21µM
Cc1ccc(Cl)cc1NC(=O)Cn1nnc2sc3c(c2c1=O)CCC(C(C)(C)C)C3 (stereo unspecified)	TDP1 cell CPT 7.31µM, DT40 TDP1 no CPT 4.11µM
Cc1ccc(C(C)C)c(OCC(=O)NCC(c2cccs2)N2CCOCC2)c1 (stereo unspecified)	TDP1 cell CPT 26µM, DT40 TDP1 no CPT 13µM (no result: ClpP mod)
CCCC(=O)Nc1ccc2nc(C)n(Cc3ccccc3Cl)c(=O)c2c1	none (no result: TDP1 block)
C=CCN1CC(C(=O)N(CCCN(C)C)C(=O)NCC)CC2c3cccc4[nH]cc(c34)CC21 (stereo unspecified)	none (no result: ClpP mod, TDP1 cell CPT, DT40 TDP1 no CPT)
CC1CCc2sc(C(=O)NCc3ccccn3)cc2C1 (stereo unspecified)	TDP1 cell CPT 18.4µM, DT40 TDP1 no CPT 16.4µM (no result: ClpP mod, TDP1 block)
CC(=O)N[C@@H]([C@@H](O)[C@H](O)[C@H](O)CO)[C@@H](O)CC(=O)C(=O)O	none (no result: ClpP mod, TDP1 block)
Cc1nc(N2CCN(c3ccccn3)CC2)c2c(C)c(C(=O)Nc3ccc(F)cc3Cl)sc2n1	TDP1 cell CPT 23.1µM, DT40 TDP1 no CPT 20.6µM
COc1ccc(CNC(=O)CC[C@H]2O[C@@H](n3cnc4c(NC(=O)c5ccccc5)ncnc43)[C@H](O)[C@@H]2O)cc1	TDP1 cell CPT inconclusive (no result: TDP1 block)
CCOc1ccc(-c2c(C(=O)N/N=C/c3c[nH]c4ccccc34)nnn2-c2nonc2N)cc1	TDP1 cell CPT inconclusive, DT40 TDP1 no CPT 16µM
Cc1[nH]nc(C(=O)NN=Cc2ccccc2Cl)c1N=NN(C)C	TDP1 cell CPT 9.2µM, DT40 TDP1 no CPT 6.51µM (no result: TDP1 block)
Oc1ccc(C[C@H]2CNC(=S)N2CC2CCCN2C[C@H](Cc2ccc(O)cc2)N2C[C@H](Cc3ccccc3)N(CC3CCCCCC3)C2=S)cc1 (stereo partly specified)	TDP1 cell CPT 10µM, DT40 TDP1 no CPT 4.1µM (no result: TDP1 block)
Cc1ccc2c(c1)cc(CN(CCc1ccccc1)C(=O)N1CCOCC1)c1nnnn12	DT40 TDP1 no CPT inconclusive
COc1cc2c(cc1NC(=O)Nc1ccc(F)cc1)oc1ccccc12	DT40 TDP1 no CPT inconclusive
c1ccc(CNc2nc(NCc3cccs3)nc3ccsc23)cc1	TDP1 cell CPT 18µM, DT40 TDP1 no CPT 12µM (no result: TDP1 block)
COc1ccc(OC)c(S(=O)(=O)N2CCCC(C(=O)NCCN3CCOCC3)C2)c1 (stereo unspecified)	none (no result: ClpP mod)
CC1(c2ccccc2)NC(=O)N(CC(=O)Nc2ccc([N+](=O)[O-])cc2)C1=O (stereo unspecified)	TDP1 cell CPT 26µM, DT40 TDP1 no CPT inconclusive
O=C(OCc1ccccc1)N(CCCCN(CCCNCc1ccccc1)C(=O)OCc1ccccc1)CCCNCc1ccccc1	TDP1 cell CPT 5.2µM, DT40 TDP1 no CPT 5.2µM (no result: TDP1 block)
Cc1ccc(Cn2c(SCC(=O)NCc3ccc(Cl)cc3)nc3ccsc3c2=O)cc1	TDP1 cell CPT inconclusive
CC(=O)Cn1c(N2CCC(Cc3ccccc3)CC2)nc2c1c(=O)[nH]c(=O)n2C	TDP1 cell CPT inconclusive, DT40 TDP1 no CPT 16µM
O=C(CCC(=O)N1Cc2ccccc2Oc2ncccc21)NCc1ccccc1Cl	DT40 TDP1 no CPT inconclusive
CN(C)c1ccc(-c2c(-c3ccc4c(c3)OCO4)noc2-c2ccsc2)cn1	TDP1 cell CPT inconclusive, DT40 TDP1 no CPT inconclusive (no result: TDP1 block)
Cc1ccn2cc(-c3cccc(S(=O)(=O)N4CCCC4)c3)nc2c1	TDP1 cell CPT 18µM, DT40 TDP1 no CPT 23µM (no result: ClpP mod)
CCC(=O)NC(=S)Nc1ccc(NC(=S)NC(=O)c2ccccc2)cc1	TDP1 cell CPT inconclusive, DT40 TDP1 no CPT 18µM
COc1ccc(OC)c(N(CC(=O)Nc2cccnc2)S(=O)(=O)c2ccc(OC)c(OC)c2)c1	TDP1 cell CPT inconclusive, DT40 TDP1 no CPT inconclusive
CCOc1ccc(C(=O)Cn2c(=O)n3nc(CCn4nc(C)cc4C)nc3c3cc(OC)c(OC)cc32)cc1	none
O=C(CSc1cccc[n+]1[O-])c1ccccc1Br	TDP1 cell CPT 3.66µM, DT40 TDP1 no CPT 5.17µM (no result: ClpP mod)
CC(=O)N1c2ccc(S(=O)(=O)NCCC(=O)N(C)Cc3ccccc3)cc2CC1C (stereo unspecified)	TDP1 cell CPT inconclusive, DT40 TDP1 no CPT inconclusive
Nc1cc(=O)[nH]c(SCC(=O)Nc2ncc(C(F)(F)F)cc2Cl)n1	none (no result: ClpP mod)
Cc1ccccc1C(=O)NC(C(=O)Nc1nc2c(s1)CCCC2)C(C)C (stereo unspecified)	TDP1 cell CPT 26µM, DT40 TDP1 no CPT 26µM
CN(CCc1ccccc1)C(=O)c1ccc(NC(=O)Cc2ccc(NC(=O)C3CCN(C(=O)c4ccccc4)CC3)cc2)cc1	TDP1 cell CPT inconclusive, DT40 TDP1 no CPT inconclusive (no result: TDP1 block)
COc1ccc(-c2csc(N3CCN(S(=O)(=O)c4ccc5c(c4)NC(=O)CO5)CC3)n2)cc1	TDP1 cell CPT inconclusive, DT40 TDP1 no CPT inconclusive
O=C(O)c1ccccc1C(=O)Nc1ccc(Oc2ccccc2)cc1	none (no result: ClpP mod)
C=CCn1c(SCC(=O)N2CC(C)OC(C)C2)nnc1-c1ccncc1 (stereo unspecified)	none
Cc1cccc(N2CCN(S(=O)(=O)c3ccc4c(c3)NC(=O)C(C)S4)CC2)c1C (stereo unspecified)	TDP1 cell CPT 21µM, DT40 TDP1 no CPT inconclusive
COc1ccc(NC(=O)CN(C)C(=O)c2ccc(N3CCCCCC3)c([N+](=O)[O-])c2)cc1	TDP1 cell CPT inconclusive, DT40 TDP1 no CPT inconclusive
COc1ccc(NC(=O)CCC(=O)c2cccs2)cc1Cl	none (no result: ClpP mod, TDP1 block)
CCOc1ccccc1N(CC(=O)Nc1cccnc1)S(=O)(=O)c1ccc(C)cc1	TDP1 cell CPT 18µM, DT40 TDP1 no CPT inconclusive (no result: ClpP mod)
COc1cc(NC(=O)Cn2cc(S(=O)(=O)N3CCC(C)CC3)c3ccccc3c2=O)cc(OC)c1OC	TDP1 cell CPT inconclusive, DT40 TDP1 no CPT inconclusive
c1ccc2c(c1)nc(N1CCOCC1)c1nncn12	DT40 TDP1 no CPT inconclusive
CC1=NN(C(C#N)c2cccc([N+](=O)[O-])c2)C(C)(C)C1 (stereo unspecified)	ClpP mod inconclusive
Fc1ccc(CN2CCN(c3ncccn3)CC2)c(F)c1	none (no result: TDP1 block)
CC(=O)N1CCc2cc(S(=O)(=O)CCC(=O)N3CCN(c4cc(C)ccc4C)CC3)ccc21	TDP1 cell CPT inconclusive, DT40 TDP1 no CPT 21µM
COc1ccc(C2=C/C(=C\c3ccccc3OC(C)=O)C(=O)O2)cc1	TDP1 cell CPT 21µM, DT40 TDP1 no CPT 15µM (no result: TDP1 block)
CC(=O)Nc1ccccc1C(=O)C(=O)Nc1ccc(F)c(Cl)c1	DT40 TDP1 no CPT inconclusive
O=C(CCSCc1cnn(-c2ccccc2)c1-n1cccc1)NCc1ccccc1Cl	TDP1 cell CPT 18.4µM, DT40 TDP1 no CPT inconclusive
CN1CCN(Cc2nc3ccccc3c(=O)n2Cc2nc(-c3ccccc3F)cs2)CC1	TDP1 cell CPT 16µM, DT40 TDP1 no CPT 10µM

Screening data deposited in PubChem BioAssay by National Center for Advancing Translational Sciences (NCATS).
